The full list was thinned out, with hits kept by preference.
RBX1-CUL1 inh: inhibitors of human ROC1-CUL1 ubiquitin ligase activity; inhibition, % at 10 µM; in vitro K48 di-Ub FRET, acceptor:donor ratio, 45 min; actives 0.6% (n = 140,000); in the data active = inhibition above about 25%
Target sequence (P62877 whole entry, looked up): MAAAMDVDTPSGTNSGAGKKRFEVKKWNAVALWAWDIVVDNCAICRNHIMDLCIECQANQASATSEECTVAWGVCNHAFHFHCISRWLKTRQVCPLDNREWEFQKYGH
Target sequence (Q13616 whole entry, looked up): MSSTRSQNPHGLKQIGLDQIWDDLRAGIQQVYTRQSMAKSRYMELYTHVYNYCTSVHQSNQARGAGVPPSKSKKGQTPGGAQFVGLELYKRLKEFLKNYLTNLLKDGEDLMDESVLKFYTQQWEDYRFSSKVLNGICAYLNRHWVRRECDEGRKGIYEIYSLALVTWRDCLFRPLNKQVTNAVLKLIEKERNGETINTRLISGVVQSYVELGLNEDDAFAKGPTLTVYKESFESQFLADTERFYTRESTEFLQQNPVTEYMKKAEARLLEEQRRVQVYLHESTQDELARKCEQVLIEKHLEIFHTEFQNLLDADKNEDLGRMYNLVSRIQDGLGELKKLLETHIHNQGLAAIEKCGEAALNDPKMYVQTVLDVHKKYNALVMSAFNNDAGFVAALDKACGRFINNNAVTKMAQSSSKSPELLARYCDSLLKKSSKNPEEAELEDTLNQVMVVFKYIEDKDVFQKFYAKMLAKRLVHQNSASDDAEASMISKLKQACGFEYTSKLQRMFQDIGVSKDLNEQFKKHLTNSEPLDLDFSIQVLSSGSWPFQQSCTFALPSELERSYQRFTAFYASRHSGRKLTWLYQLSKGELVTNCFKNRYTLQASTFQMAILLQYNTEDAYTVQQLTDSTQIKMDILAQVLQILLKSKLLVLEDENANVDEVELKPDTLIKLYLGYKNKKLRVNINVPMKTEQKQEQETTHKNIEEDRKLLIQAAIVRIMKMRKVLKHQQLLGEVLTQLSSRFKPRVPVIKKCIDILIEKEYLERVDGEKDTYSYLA
Of the large screens only hits and unclear results are named; the others gave an inactive call.

COC1(O)C(=O)c2ccccc2C(=O)C1(O)OC (configuration not stated)	RBX1-CUL1 inh 83
O=C1NC(=S)N(c2cccc(Cl)c2)C12CCCCC2	none
C=CCN1N=C(C)C(C)n2c1nc1c2c(=O)n(CC)c(=O)n1C (configuration not stated)	none
Cc1c(C)n2c3c(=O)n(C)c(=O)n(C)c3nc2n1-c1cccc(O)c1	none
CCOC(=O)c1cnc(SC)nc1Sc1ccccn1	none
CCN=C1CC=C(Br)C=C(C(=O)/C=C/c2cccc(Cl)c2Cl)C1=O	none
CCC1=C(C#N)C(=S)N=C2CCCC21 (configuration not stated)	none
CCCCCOc1ccc(NC(=O)Cn2c(-c3cncs3)nc3ccccc32)cc1	none
CCc1ccccc1C1C(=O)c2ccccc2C1=O	none
Cc1nnc(N2CCCC(C(=O)NCCc3ccccc3)C2)c2nn(-c3ccccc3)c(C)c12 (configuration not stated)	none
O=C(Nc1ccc(-c2cccc(F)c2)cc1)C1CCCN(Cc2nccs2)C1 (configuration not stated)	none
CCCOc1cccc(CN2CCCC(c3cc(=O)[nH]cn3)C2)c1 (configuration not stated)	none
O=c1ccccc2c(/C=C/c3ccc(Cl)cc3Cl)nn(-c3ccccc3)c12	RBX1-CUL1 inh 26
OCCN1c2ccccc2CCc2ccccc21	none
CC(C)CNC(=O)c1coc(COc2cccc3cccnc23)n1	none
CCOc1cc(/C=C2\N=C(c3ccccc3)OC2=O)ccc1OCc1ccc(Cl)cc1	none
COc1ccc(N2C(=O)/C(=C/c3cccn3C(C)(C)C)C(=O)NC2=S)cc1	none
CCCCNC(=O)c1[nH]c2ccccc2c1Sc1ccc(C)cc1	none
Nc1c(C(=O)Nc2ccccc2C(=O)O)sc2nc3c(cc12)CCCCC3	RBX1-CUL1 inh 35.4
N=C1S/C(=C\c2ccc(-c3ccccc3C(=O)O)o2)C(=O)N1c1ccc(Cl)cc1Cl	RBX1-CUL1 inh 100
Cc1ccccc1Cn1cnc2nc3c(cc2c1=O)CC(C)CC3 (configuration not stated)	none
CC(C)Oc1ccccc1/C=C1\C(=O)NC(=S)N(c2cccc(F)c2)C1=O	none
CCN=C1CC=CC=C(C(=O)/C=C/c2ccccc2OC)C1=O	RBX1-CUL1 inh 87
Cc1nn(S(=O)(=O)c2ccccc2)c(C)c1Cl	none
CC1CC(C)(C)CC2(C1)NC(=S)N(C)N2 (configuration not stated)	none
O=C1C(Cc2cc(Br)cc(Br)c2O)=NC(=S)N1c1ccc(Cl)cc1	RBX1-CUL1 inh 99.9
COc1ccc(S(=O)(=O)Nc2ccc(O)c3ccccc23)cc1	none
CSC1=NC(=O)C(C(c2ccc(Cl)cc2)C2C(=O)N=C(SC)NC2=O)C(=O)N1 (configuration not stated)	none
O=C(/C=C/c1ccco1)Nc1ccc2oc(-c3cccnc3)nc2c1	RBX1-CUL1 inh 54.0
O=C1S/C(=C\c2cc(Br)cc(Br)c2O)C(=O)N1c1ccc(Cl)cc1	RBX1-CUL1 inh 31.5
CCSc1nnc2c(n1)OC(/C(C)=C/c1ccccc1)N(C(C)=O)c1ccc(Br)cc1-2 (configuration not stated)	none
Cc1cccc(C)c1OCc1nnc(SCC(=O)Nc2cccc(Cl)c2C)n1C	none
CC(=O)N(C(C)=O)n1c(=O)cc(C)n2c(=O)c(-c3ccccc3)nnc12	none
O=C(/C(=C/c1ccccc1)Sc1ccccc1)c1ccc([N+](=O)[O-])o1	none
COc1cc(C(=O)O)ccc1OC(=O)c1ccccc1OC(C)=O	none
Cc1ccc(S(=O)(=O)Nc2cc(Sc3nc4ccccc4s3)c(O)c3ccccc23)cc1	none
CC1CN(C(=O)CCC(=O)Nc2cc(F)ccc2F)c2ccccc2S1 (configuration not stated)	none
O=C1NN(c2ccc(Cl)c(Cl)c2)C(=O)/C1=C/c1cccc(OC(=O)c2cccs2)c1	none
COc1ccc(CC(=O)NCc2nc(-c3ccc(NC(=O)Cc4ccccc4)cc3)oc2C)cc1	none
COc1ccc(C2CC(c3ccccc3)=Nc3nc(NC(=O)/C=C/c4ccccc4Cl)nn32)cc1 (configuration not stated)	none
O=C1NN(c2ccccc2)C(=O)/C1=C/c1ccc2c(c1)OCO2	none
O=C(/C=C/c1ccccc1)c1c(-c2ccccc2)c2ccccc2[nH]c1=O	none
c1ccc(-c2noc3c2CN(C2CCCC2)CC3)cc1	none
O=C1C(=O)N(c2ccccc2)N=C(c2ccccc2)C1C(=O)c1ccccc1 (configuration not stated)	none
CN=C1CC=CC=C(C(=O)/C=C/c2cccc(C#N)c2)C1=O	RBX1-CUL1 inh 49.4
N#C/C(=C/c1ccc(F)cc1)c1nc(-c2ccc(Cl)cc2Cl)cs1	none
O=C(Nc1ccccc1F)c1ccc(-c2ccccc2)s1	none
CN1C(=S)N(c2ccc(Cl)cc2)C(=O)/C1=C/c1cn(CC(=O)NCc2ccco2)c2ccccc12	none
O=C(Nc1ccc(-c2cccc(F)c2)cc1)C1CCCN(CC2CC2)C1 (configuration not stated)	none
O=C(O)c1ccc(Nc2nc(Cl)nc(Cl)n2)cc1-c1c2ccc(=O)cc-2oc2cc(O)ccc12	RBX1-CUL1 inh 106
CCCc1[nH]nc2c1C(c1ccc(OC(C)=O)cc1)C(C#N)C(=N)O2 (configuration not stated)	none
OC(Cc1ccccc1)c1ccc2c(c1)CN(Cc1c(F)ccc(F)c1F)CCO2 (configuration not stated)	none
CCc1ccc(N2C(=O)/C(=C/c3cccn3-c3cccc(C(=O)O)c3)C(=O)NC2=S)cc1	none
O=C1NN(c2cccc(C(F)(F)F)c2)C(=O)/C1=C\c1ccc(Br)cc1	none
CCc1ccc(S(=O)(=O)c2cnc(SCC(=O)Nc3ccc(OC)cc3OC)[nH]c2=O)cc1	none
CCCN1C(=O)C(C(=O)NNC(=O)c2ccc(Br)cc2)C(=O)c2ccccc21 (configuration not stated)	none
CCN1CCN(CCCNC(=O)c2ccc3c(c2)sc2nc(-c4ccc(C)cc4)cn23)CC1	none
CCCCOC(=O)CSc1nnc(-c2ccc(Br)cc2)o1	none
O=C(C1CC1)N1CCN(Cc2c(Cl)cccc2Cl)CC1	none
Cc1ccc(/C=C/C(=O)Nc2ccccc2C(N)=O)o1	none
COc1cccc(C(=O)Oc2c(Sc3ccc(C)cc3)c(C)nn2C(C)(C)C)c1OC	none
O=C(Nc1ccc2nc(SCC(=O)N3CCOCC3)sc2c1)c1cccc(Cl)c1	RBX1-CUL1 inh 58.0
CCSc1nnc(NC(=O)C(C(F)(F)F)C(F)(F)F)s1	RBX1-CUL1 inh 32
CCN(CC)c1ccc(/C=C2\C(=O)NN(c3ccc(Cl)c(Cl)c3)C2=O)cc1	none
CCc1ccc(N2NC(=O)/C(=C/c3cccc(OC(C)=O)c3)C2=O)cc1	none
CCc1ccc(N2NC(=O)/C(=C/c3ccc(OC(=O)c4cccs4)c(OC)c3)C2=O)cc1	none
C=CCC(CC=C)(CNC(=O)C(=O)Nc1ccc(C)cc1)c1ccccc1	none
O=C(O)CSc1cc(NS(=O)(=O)c2ccc3ccccc3c2)c2ccccc2c1O	RBX1-CUL1 inh 89
Cc1cccc(OCCSc2nc(-c3cccs3)nc3cc(=O)[nH]n23)c1	none
CCN=C1CC=CC=C(C(=O)/C=C/c2ccc(C(F)(F)F)cc2)C1=O	none
Clc1ccc2c(NCCN3CCN(CCCN4CCN(CCNc5ccnc6cc(Cl)ccc56)CC4)CC3)ccnc2c1	none
CC(C)Oc1ccc(CNC(=O)C2CCN(c3nc4ccccc4nc3C(F)(F)F)CC2)cc1	none
CN(C)c1ccc(C2N(c3ccc(Cl)cc3)CCN2c2ccc(Cl)cc2)cc1	none
Cc1ccc(/C=C/C(=O)Nc2ccc(C)c(Cl)c2)o1	RBX1-CUL1 inh 65.7
O=C1Nc2ccccc2/C1=C/c1ccc(-c2cccc(C(=O)O)c2)o1	none
Cc1ccc(N2NC(=O)/C(=C/c3cccc(Br)c3)C2=O)cc1	none
O=C(c1ccccc1)N1CCN(C(=O)c2cc3ccccc3oc2=O)CC1	none

Compound activity as filed in PubChem BioAssay.
